Activity calls are given as the source filed them.
Legend:
[1] = molecular target: Albumin (Bos taurus) (UniProt P02769); assay: bovine serum albumin binders on microarray, profiling panel, artefact control for SMM control protein annotation, biochemical, small-molecule microarray, Alexa647 label, 635/667 nm fluorescence (AID 1118); settings: BSA-A647 binding, fluorescence 635 nm, higher = more signal;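 note: score merges 667 nm emission intensity and signal-to-noise per printed compound spot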
[2] = small-molecule microarray binders of probe aXIP, primary screen, biochemical, NeuroSMM set, 635/667 nm fluorescence (AID 1119); settings: higher = more signal, called active from +8 up or from −8 down;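 note: probe is the protein aXip251-270 applied at 1 µg/mL to compound-printed slides; binding of probe to printed compounds measured as 667 nm fluorescence plus signal to noise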
[3] = small-molecule binders of probe aNOTCH3, primary screen, biochemical, small-molecule microarray, 635/667 nm fluorescence (AID 1120); settings: higher = more signal;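 note: probe is a biotin-tagged antibody raised against NOTCH3 rather than NOTCH3 protein; score merges spot fluorescence near 667 nm with spot signal to noise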
[4] = small-molecule binders of probe aNOTCH2, primary screen, biochemical, small-molecule microarray, 635/667 nm fluorescence (AID 1121); settings: higher = more signal;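 note: score merges feature fluorescence read at 667 nm with its signal to noise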
[5] = molecular target: Carbonic anhydrase 2 (Homo sapiens) (UniProt P00918); assay: CAII small-molecule binders, profiling panel, biochemical, small-molecule microarray, Alexa647-labelled CAII (AID 1122); settings: CAII-A647 binding fluorescence, higher = more signal
[6] = COS7 lysate on small-molecule microarray, probe aHis, 635 nm (AID 1123); settings: COS7 cell lysate, fluorescence, higher = more signal;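 note: z-score combines 667nm fluorescence intensity with signal-to-noise per printed compound spot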
[7] = compound binding in COS7 lysate, probe aLAP1, primary screen, cell lysate, small-molecule microarray (AID 1124); settings: probe aLAP1, fluorescence, higher = more signal;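 note: lysate comes from COS7 cells expressing LAP1 and is applied at 0.3 µg/mL; score merges spot fluorescence near 667 nm with signal-to-noise over triplicate slides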
[8] = tested on: Sam68 (KHDRBS1); assay: Sam68 small-molecule binders, primary screen, biochemical, small-molecule microarray, 635 nm fluorescence (AID 1125); settings: small-molecule microarray binding, higher = more signal;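 note: score merges 667 nm channel intensity with signal to noise over triplicate slides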
[9] = tested on: Chordin-like protein 2 (CHRDL2); assay: CHRDL2 small-molecule binders, primary screen, biochemical, small-molecule microarray, 635 nm fluorescence (AID 1126); settings: small-molecule microarray binding, fluorescence 635 nm; higher = more signal;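 note: printed compound slides probed with Chrdl2 protein at 4 µg/mL for 1 h at 4 C; score merges 667 nm emission intensity with signal to noise over three replicate slides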
[10] = molecular target: Concanavalin-A (Canavalia ensiformis) (UniProt P02866); assay: ConA small-molecule binders, primary screen, artefact control for SMM control protein annotation, biochemical, small-molecule microarray, Alexa647 label, 635 nm (AID 1127); settings: ConA-A647 binding fluorescence, higher = more signal;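 note: z combines 667 nm emission intensity with signal-to-noise across three replicate slides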
[11] = anti-His antibody binders, primary screen, artefact control for SMM control protein annotation, biochemical, small-molecule microarray, 635 nm fluorescence (AID 1128); settings: anti-His Alexa647 antibody binding, higher = more signal;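 note: score merges feature fluorescence with signal-to-noise for each printed compound spot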
[12] = tested on: Human papillomavirus type 1a E7 protein (residues 1-88); assay: HPV1a E7 small-molecule binders, primary screen, biochemical, small-molecule microarray, residues 1-88, 635 nm (AID 1129); settings: small-molecule microarray binding, fluorescence 635 nm; higher = more signal
[13] = molecular target: Focal adhesion kinase 1 (Homo sapiens) (UniProt Q05397); assay: small-molecule microarray binders of FAK, primary screen, biochemical, 635/667 nm fluorescence, BSA, DTT (AID 1130); settings: PTK2 binding, 635 nm fluorescence, higher = more signal;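 note: composite of spot emission at 667 nm and signal to noise over triplicate slides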
[14] = tested on: Fibrinogen (Alexa647-labelled); assay: fibrinogen binders on compound microarrays, profiling panel, artefact control for SMM control-protein annotation, biochemical, small-molecule microarray, 635/667 nm fluorescence (AID 1131); settings: fibrinogen-A647 binding fluorescence, higher = more signal;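 note: z-score merges 667 nm fluorescence with per-spot signal-to-noise over triplicate slides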
[15] = molecular target: Follistatin (Homo sapiens) (UniProt P19883); assay: follistatin binders on small-molecule microarrays, primary screen, biochemical, small-molecule microarray, 635/667 nm fluorescence (AID 1132); settings: FST binding, 635 nm fluorescence, higher = more signal
[16] = molecular target: Fibroblast growth factor 2 (Homo sapiens) (UniProt P09038); assay: FGF2 binders on small-molecule microarrays, primary screen, biochemical, small-molecule microarray, 635/667 nm fluorescence (AID 1133); settings: small-molecule microarray binding, FGF2, fluorescence 635/667; higher = more signal
[17] = mitochondrial membrane potential change in A549 cells, profiling panel, cell-based, JC-1 fluorescence, basal, 24 h, 100 nL (AID 1138); settings: higher = more signal;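 note: A549 lung adenocarcinoma cells under basal conditions with no added stimulus; test concentration not given here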
[18] = tested on: Lefty1; assay: Lefty1 binders on small-molecule microarrays, primary screen, biochemical, small-molecule microarray, 635/667 nm fluorescence (AID 1139); settings: small-molecule microarray binding, fluorescence 635/667; higher = more signal
[19] = tested on: wheat germ agglutinin (Triticum aestivum), Alexa647-labelled; assay: wheat germ agglutinin binders on compound microarrays, profiling panel, artefact control for SMM control-protein annotation, biochemical, small-molecule microarray, 635/667 nm fluorescence (AID 1140); settings: WGA-A647 binding, 635 nm fluorescence, higher = more signal;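 note: score merges 667 nm feature emission with signal to noise over triplicate slides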
[20] = molecular target: Luciferin 4-monooxygenase (Photinus pyralis) (UniProt P08659); assay: firefly luciferase enzyme inhibitors, primary screen, biochemical, luminescence, purified enzyme, 2006 set (AID 1141); settings: SteadyGlo luminescence, 30 min, higher = more signal, called active from +8 up or from −8 down;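 note: cell-free assay with purified firefly luciferase at 100 ng per well in PBS; test concentration not given here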
Chain of Luciferin 4-monooxygenase (Photinus pyralis) (P08659 whole entry, looked up): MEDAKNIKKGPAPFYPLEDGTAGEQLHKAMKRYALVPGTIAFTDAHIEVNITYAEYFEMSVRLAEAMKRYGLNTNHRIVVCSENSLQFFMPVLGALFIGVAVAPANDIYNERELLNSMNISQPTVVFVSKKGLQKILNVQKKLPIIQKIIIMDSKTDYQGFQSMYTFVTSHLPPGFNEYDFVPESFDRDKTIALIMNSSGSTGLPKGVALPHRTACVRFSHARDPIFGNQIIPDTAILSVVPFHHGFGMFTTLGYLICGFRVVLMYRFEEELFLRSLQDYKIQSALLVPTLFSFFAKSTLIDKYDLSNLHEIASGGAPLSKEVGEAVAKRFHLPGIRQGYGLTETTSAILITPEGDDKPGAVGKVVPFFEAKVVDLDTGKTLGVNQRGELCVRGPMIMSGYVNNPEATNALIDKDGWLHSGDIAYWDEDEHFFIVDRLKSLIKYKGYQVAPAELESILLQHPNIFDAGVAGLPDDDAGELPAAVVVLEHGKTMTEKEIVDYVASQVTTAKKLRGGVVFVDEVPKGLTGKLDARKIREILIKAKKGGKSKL

Chain of Fibroblast growth factor 2 (Homo sapiens) (P09038 whole entry, looked up): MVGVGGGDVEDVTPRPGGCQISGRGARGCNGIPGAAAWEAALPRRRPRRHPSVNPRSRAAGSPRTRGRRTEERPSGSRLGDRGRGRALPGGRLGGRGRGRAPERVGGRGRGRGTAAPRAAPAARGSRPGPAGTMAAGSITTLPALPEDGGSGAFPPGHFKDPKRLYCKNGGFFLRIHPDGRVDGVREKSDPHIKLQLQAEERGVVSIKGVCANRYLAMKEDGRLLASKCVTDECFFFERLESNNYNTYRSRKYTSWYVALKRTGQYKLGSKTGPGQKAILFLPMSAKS
Chain of Concanavalin-A (Canavalia ensiformis) (P02866 whole entry, looked up): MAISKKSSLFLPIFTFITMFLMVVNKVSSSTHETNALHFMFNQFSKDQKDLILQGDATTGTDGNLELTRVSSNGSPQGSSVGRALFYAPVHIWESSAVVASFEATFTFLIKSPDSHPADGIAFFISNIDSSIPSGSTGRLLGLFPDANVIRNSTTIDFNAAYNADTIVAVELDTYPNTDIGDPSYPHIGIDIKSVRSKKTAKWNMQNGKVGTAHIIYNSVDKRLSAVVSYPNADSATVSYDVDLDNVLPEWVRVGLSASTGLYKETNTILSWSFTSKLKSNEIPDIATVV
Chain of Focal adhesion kinase 1 (Homo sapiens) (Q05397 whole entry, looked up): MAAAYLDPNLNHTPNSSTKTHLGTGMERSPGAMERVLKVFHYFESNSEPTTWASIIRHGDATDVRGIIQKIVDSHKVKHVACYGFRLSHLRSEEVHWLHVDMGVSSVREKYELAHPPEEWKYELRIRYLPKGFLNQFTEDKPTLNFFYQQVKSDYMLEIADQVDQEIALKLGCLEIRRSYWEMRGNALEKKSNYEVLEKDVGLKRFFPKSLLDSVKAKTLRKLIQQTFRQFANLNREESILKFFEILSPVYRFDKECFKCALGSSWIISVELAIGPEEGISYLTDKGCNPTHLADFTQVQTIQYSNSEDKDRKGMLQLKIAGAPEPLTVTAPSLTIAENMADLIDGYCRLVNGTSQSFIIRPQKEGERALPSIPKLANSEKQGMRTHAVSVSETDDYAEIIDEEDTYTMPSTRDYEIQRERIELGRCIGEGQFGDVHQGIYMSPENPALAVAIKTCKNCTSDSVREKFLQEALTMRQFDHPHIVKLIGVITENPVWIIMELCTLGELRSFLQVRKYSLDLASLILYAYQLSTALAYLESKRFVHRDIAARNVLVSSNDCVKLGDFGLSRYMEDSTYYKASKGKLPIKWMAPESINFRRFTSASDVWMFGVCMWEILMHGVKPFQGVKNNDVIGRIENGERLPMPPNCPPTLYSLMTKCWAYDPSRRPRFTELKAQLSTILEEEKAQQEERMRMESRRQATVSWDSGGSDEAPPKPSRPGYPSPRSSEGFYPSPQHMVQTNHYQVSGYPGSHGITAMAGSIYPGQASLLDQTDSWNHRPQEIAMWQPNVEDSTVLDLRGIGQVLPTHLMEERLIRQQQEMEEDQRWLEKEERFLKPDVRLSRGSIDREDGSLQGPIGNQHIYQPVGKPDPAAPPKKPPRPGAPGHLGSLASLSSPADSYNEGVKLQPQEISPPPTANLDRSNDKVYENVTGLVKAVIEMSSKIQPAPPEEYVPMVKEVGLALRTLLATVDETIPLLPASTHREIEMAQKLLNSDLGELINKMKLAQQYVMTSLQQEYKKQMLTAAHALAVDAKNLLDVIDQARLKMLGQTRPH
Chain of Follistatin (Homo sapiens) (P19883 whole entry, looked up): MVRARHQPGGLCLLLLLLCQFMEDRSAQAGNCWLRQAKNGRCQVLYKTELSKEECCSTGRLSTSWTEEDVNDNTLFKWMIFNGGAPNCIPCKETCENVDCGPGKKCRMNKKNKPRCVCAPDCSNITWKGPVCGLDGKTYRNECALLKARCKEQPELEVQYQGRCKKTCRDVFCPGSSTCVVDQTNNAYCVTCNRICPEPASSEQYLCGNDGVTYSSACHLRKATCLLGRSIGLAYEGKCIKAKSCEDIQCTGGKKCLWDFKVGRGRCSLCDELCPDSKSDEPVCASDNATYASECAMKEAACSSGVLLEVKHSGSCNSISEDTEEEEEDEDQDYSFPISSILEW
Chain of Albumin (Bos taurus) (P02769 whole entry, looked up): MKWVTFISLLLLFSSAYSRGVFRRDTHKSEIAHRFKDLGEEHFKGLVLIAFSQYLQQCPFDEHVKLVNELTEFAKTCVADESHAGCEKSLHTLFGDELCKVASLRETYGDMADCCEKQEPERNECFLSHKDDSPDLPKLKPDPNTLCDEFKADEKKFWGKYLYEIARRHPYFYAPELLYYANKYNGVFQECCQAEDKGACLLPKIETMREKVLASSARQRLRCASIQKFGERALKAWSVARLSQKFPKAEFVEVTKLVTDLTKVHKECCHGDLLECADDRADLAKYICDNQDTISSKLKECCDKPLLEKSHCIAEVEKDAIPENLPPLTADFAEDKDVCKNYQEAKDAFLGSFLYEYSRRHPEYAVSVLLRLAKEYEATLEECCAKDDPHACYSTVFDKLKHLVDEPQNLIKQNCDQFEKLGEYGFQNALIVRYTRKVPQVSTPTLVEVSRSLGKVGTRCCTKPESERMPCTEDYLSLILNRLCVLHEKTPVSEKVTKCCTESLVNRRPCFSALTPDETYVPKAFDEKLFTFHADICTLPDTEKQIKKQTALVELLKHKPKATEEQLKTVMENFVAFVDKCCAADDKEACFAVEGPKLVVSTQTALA

Compound | composite z-score [1] | composite Z-score [2] | composite z-score [3] | composite z-score [4] | composite z-score [5] | composite z-score [6] | composite z-score [7] | composite z-score [8] | composite z-score [9] | composite z-score [10] | composite z-score [11] | composite z-score [12] | composite z-score [13] | composite z-score [14] | composite z-score [15] | composite z-score [16] | z-score [17] | composite z-score [18] | composite z-score [19] | z-score [20]
C=C(CCCC)C(=O)CC[C@@H](OC(C)=O)c1ccc(OCCO)cc1 | -0.267 | 3.19 (inactive) | 0.15 | -0.117 | 0.628 | 0.143 | 1.21 | -0.135 | 0.523 | 0.397 | 1.51 | -0.161 | -0.162 | -0.134 | 1.46 | 1.4 | -0.275 | 1.69 | -0.578 | -1.4 (inactive)
COc1ccc(NN2C(C(O)c3ccccc3)C=CC3C(=O)N(C4CCCCC4)C(=O)C32)cc1 (stereo not given) | 0.74 | 0.38 (inactive) | 0.147 | -0.0047 | 0.749 | 2.67 | 0.4 | 1.32 | -0.223 | 1.12 | 0.864 | 1.26 | 0.82 | 0.996 | 0.925 | 0.202 | 0.338 | 0.769 | 1.03 | -0.684 (inactive)
COc1cc2c(cc1OC)CN(C(=O)[C@@H]1[C@H]3C(=O)O[C@H](c4ccccc4)[C@H](c4ccccc4)N3[C@H](c3ccc(O)cc3)[C@@]13C(=O)Nc1ccc(C#CC4=CCCCC4)cc13)CC2 | 0.833 | -0.0662 (inactive) | 0.0522 | -0.0142 | 0.5 | 1.49 | 0.453 | 1.3 | 0.153 | 1.1 | 1.76 | 1.19 | 0.453 | 0.863 | 1.08 | 0.493 | -0.637 | 1.46 | 1.06 | -1.33 (inactive)
O=C/C=C/c1ccc(-c2ccccc2)cc1 | -1.04 | -0.646 (inactive) | -0.172 | -0.0843 | -0.202 | -0.327 | 1.35 | -0.789 | 0.438 | -0.518 | -0.221 | -0.142 | -0.164 | -0.964 | 0.276 | -0.377 | 0.294 | -0.155 | -0.484 | 0.0686 (inactive)
CCOC(=O)C1=CCC(c2cccn2C(=O)OC(C)(C)C)N(S(=O)(=O)c2ccc(C)cc2)C1 (stereo not given) | 0.871 | 0.76 (inactive) | 0.17 | 0.0351 | 0.523 | 2.82 | 0.421 | 0.948 | 0.551 | 0.722 | 1.86 | 1.21 | 0.42 | 0.827 | 1.13 | 0.433 | 1.22 | 0.498 | 1.2 | -0.997 (inactive)
CC(C)N1C(=O)[C@@]2(Cc3ccccc31)c1ccccc1C(=O)N(Cc1ccccc1C(F)(F)F)[C@H]2c1ccc(CO)cc1 | -0.832 | 0.795 (inactive) | -0.374 | 0.0015 | 0.754 | -0.011 | 0.739 | 1.01 | 1.14 | 1.1 | 0.175 | 0.174 | 0.368 | -0.0628 | 0.902 | 1.18 | -0.602 | 0.76 | -0.203 | -0.301 (inactive)
COCCOC(=O)N1C(=O)[C@@]2(c3cc(C#CC4(O)CCCCCC4)ccc31)[C@H](C(N)=O)[C@H]1C(=O)O[C@H](c3ccccc3)[C@H](c3ccccc3)N1[C@@H]2c1ccc(OCCO)cc1 | 0.736 | 0.133 (inactive) | 0.086 | -0.118 | 0.566 | 2.58 | 0.412 | 1.3 | -0.0029 | 1.17 | 2.19 | 1.21 | 0.428 | 0.95 | 1.34 | 0.888 | -1.71 | 0.673 | 1.11 | -1.03 (inactive)
C=CCNC(=O)[C@H]1[C@@H]2C(=O)O[C@@H](c3ccccc3)[C@@H](c3ccccc3)N2[C@@H](c2ccc(O)cc2)[C@]12C(=O)Nc1ccc(C#CCC(C(=O)OC)C(=O)OC)cc12 | 0.0574 | -0.209 (inactive) | -0.217 | 0.0098 | 0.649 | 1.23 | 0.877 | 0.421 | 0.952 | -0.273 | 2.01 | 1.08 | 0.144 | -0.078 | 0.636 | 0.497 | 0.243 | 0.0372 | -0.0126 | -1.37 (inactive)
COC(=O)[C@@]1(Cc2ccc(OC)cc2)[C@H]2c3cc(C(=O)N(C)C)n(Cc4c(CO)[nH]cc(C)c4=O)c3C[C@H]2CN1C(=O)c1ccccc1 | 0.302 | 0.0713 (inactive) | 0.23 | 0.484 | 0.876 | 2.97 | 0.221 | 0.55 | -0.31 | 0.554 | 0.566 | 1.18 | 1.93 | 0.0557 | 0.0689 | -0.583 | 0.144 | 0.0267 | 0.19 | 1.48 (inactive)
CO[C@H]1O[C@H](CO)[C@@H](OC(=O)CCc2ccccc2)[C@@H]2OC(=O)[C@@H](Cc3ccc4ccccc4c3)C/C=C/C[C@H](Cc3ccc4ccccc4c3)C(=O)O[C@@H]12 | 0.199 | 0.128 (inactive) | -0.21 | -0.172 | 0.191 | 1.18 | 0.273 | -0.183 | -1.34 | 0.208 | 0.0781 | 0.0444 | 0.138 | -0.142 | -0.564 | -0.512 | 1.98 | -0.346 | -0.228 | -0.958 (inactive)
COC(=O)[C@@]1(Cc2ccc(F)cc2)[C@H]2c3cc(C(=O)N4CCCC4)n(CCc4c[nH]c5cc(F)ccc45)c3C[C@H]2CN1C(=O)c1ccccc1 | 0.978 | 0.905 (inactive) | 1.05 | 0.488 | 0.767 | 2.76 | 0.202 | 1.33 | 0.212 | 1.03 | 1.43 | 1.26 | 1.16 | 0.999 | 1.13 | 0.296 | 0.592 | 0.293 | 0.832 | 2.41 (inactive)
